In the supplement of paper PMC6555819 one finds PBM binding z-score data, which are given here for 22 sequences.

In this assay the test system is PPARg:RXRa DBDmut IVT, anti-RXR (DBD mutation: RXRa K156A/R161A, NR concentration 270 nM, RXRa partner concentration 90 nM). Briefly: PBM binding z-score (relative to random genomic background probes); higher = stronger binding; sequences stand for … in GC…GCGATTGACAGCGTAGAATGAAGG
The essentials:
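Regression normalization was applied to scanned fluorescence from custom Agilent 4×180K protein-binding microarrays. Before scanning, arrays were incubated 1 h with ligand-free nuclear receptor dimers, and binding was detected with antibodies against each partner (one per run). Binding z-scores use the random background probes as reference.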
CCTACTGGGCCAACGTCATTGATCAGTCAAAGCA showed a PBM binding z-score of 3.87.
In the case of CCGACTCGGGCAGAAAGGTTACCATACCATCCGG it was -0.0361.
To CCTTCTGGGCCACGAAAGGTCATTGATTCAGTGA belongs 5.63.
ACTAGCAGGCCGAGGGTCACTCAAGATTAGTCCG displayed a PBM binding z-score of -0.156.
In the case of CCTATTAGTTGACCATAAGGGCAACCGAAGCTCG it was 0.774; in that of ACTATTAGTTGACTTACGGCAACCGATACGACGC, -0.0111.
In the case of CCGGCTAGGTCAATGGTCAGCTAAAGCAGCTCGC it was 3.12; in that of TCTAGCAGGCCAGAGGGTCGCTCAAGAGGTACGG, 0.74; in that of ACTTCCGGGTCAACGAGGTTATAGCACGCGTATA, 4.21.
In the case of CCGACTGAGGCATAAGGTTACCATAAGCCAGCCC it was 0.216; in that of GGAACGAGGGCAAGTTGACAGCAGAGTTTGATGG, 4.05.
As for CCAGACTGGTGAGAAGGTAACTCAGCCTCGATTA, the PBM binding z-score was -0.548.
As to CGTCCAAGGTCAGAGAGGTCAGTGGATGCCGAGT, the PBM binding z-score was 2.81.
In the case of TCGGACAGGTGAAGGTAACTCAGGTACGCAGTCG it was 2.03; in that of GCTATTAGTTGAAAGGGCAACCGAATGATTCTCG, 0.456.
To ACAGACAGGTGATGAAGGTGACTCAGGCTATCAT belongs 0.111; to ACTATTAGTTGAGACGATGGCAACCGATAGGTTG, 0.172.
To ACACCAAGGTGATCGTGAGGTCGTTGATACTAAC belongs 0.605.
TGAATGAGGTTATAAAATCAGGGAACGTTGCAAA displayed a PBM binding z-score of 0.257.
In the case of TATACAGGGTCAAAAGCCAGAGTACGAATGTCGA it was 1.58; in that of ACTTACGGGTCACCGAGGTTATAGCACGCGTATA, 4.12.
To TCTGGTAGGTCAGTTGGTCAGCTAACGAGCTGCC belongs 3.49.
